Measured values: PubChem BioAssay (NCI)
About 79,000 compounds went through this panel and 15% of them were active in at least one assay; those are over-represented in the sample as a whole. Activity calls are given as the source filed them. No stated cut-off is given here; in the data, active means growth inhibition above about 70%; inactive means the rest.

What was measured:
[1] = NCI Yeast Anticancer Drug Screen. Data for the rad52 strain (AID 147);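 further: 0% = growth of vehicle-treated control cultures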; conditions: S. cerevisiae rad52 mutant growth inhibition, hits give high values
Procedure, shortened: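 Here a repair-compromised yeast strain receives each compound; its growth is then quantified and normalised to vehicle-only controls.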

[2] = NCI Yeast Anticancer Drug Screen. Data for the wt1 strain (AID 149);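 further: 0% = growth of vehicle-treated wt1 cultures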; conditions: S. cerevisiae wt1 strain (SPY 50644) growth inhibition, hits give high values
Procedure, shortened: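 wt1 strain grown with compound or vehicle; inhibition taken from the growth difference.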

[3] = NCI Yeast Anticancer Drug Screen. Data for the rad50EPP+ strain (AID 151);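 further: 0% = growth of vehicle-treated control cultures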; conditions: S. cerevisiae rad50 mutant strain, hits give high values
Procedure, shortened: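 Read-out is yeast growth inhibition relative to vehicle; cells used were the rad50EPP+ strain.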

[4] = NCI Yeast Anticancer Drug Screen. Data for the rad50 strain (AID 155);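 further: 0% = growth of vehicle-only cultures of the same strain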; conditions: S. cerevisiae rad50 strain growth inhibition, hits give high values
Procedure, shortened: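 DNA repair mutant yeast, compound exposure, growth read-out; inhibition is taken relative to vehicle.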

[5] = NCI Yeast Anticancer Drug Screen. Data for the mec2-1 strain (AID 157); conditions: S. cerevisiae mec2-1 strain, hits give high values
Procedure, shortened: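 Using mec2-1 yeast: add compound, measure growth, express inhibition versus vehicle-treated cultures.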

[6] = NCI Yeast Anticancer Drug Screen. Data for the rad14 strain (AID 159);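 further: 0% = growth of vehicle-treated control cultures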; conditions: S. cerevisiae rad14 strain growth inhibition, hits give high values
Procedure, shortened: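 DNA repair-defective yeast, compound-exposed; % growth inhibition derived by comparison with vehicle-treated controls.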

[7] = NCI Yeast Anticancer Drug Screen. Data for the sgs1 mgt1 strain (AID 161);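 further: 0% = growth of cultures given vehicle only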; conditions: S. cerevisiae sgs1 mgt1 strain, hits give high values
Procedure, shortened: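 Percent growth inhibition was derived by comparing compound-exposed mutant yeast with vehicle-exposed cultures. The strain carries alterations in DNA damage repair.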

[8] = NCI Yeast Anticancer Drug Screen. Data for the CLN2oe strain (AID 163);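 further: 0% = growth of vehicle-only control cultures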; conditions: S. cerevisiae CLN2oe strain, hits give high values
Procedure, shortened: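 Whole-cell yeast growth assay. A strain engineered for altered cell-cycle control received compound, and inhibition relative to vehicle-treated cultures was recorded.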

[9] = NCI Yeast Anticancer Drug Screen. Data for the cln2 rad14 strain (AID 165);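 further: 0% = growth equal to vehicle treated cultures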; conditions: S. cerevisiae cln2 rad14 strain, hits give high values
Procedure, shortened: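 Yeast strain cln2 rad14, bearing defects in cell cycle control and DNA repair, serves as the test system; values reflect growth inhibition compared with vehicle.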

[10] = NCI Yeast Anticancer Drug Screen. Data for the bub3 strain (AID 167); conditions: S. cerevisiae bub3 mutant strain, hits give high values
Procedure, shortened: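 In this screen, a yeast mutant lacking normal mitotic checkpoint function is challenged with compound. Relative growth versus vehicle gives the inhibition value.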

[11] = NCI Yeast Anticancer Drug Screen. Data for the wt2 strain (AID 169);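 further: 0% = growth of vehicle-treated yeast cultures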; conditions: S. cerevisiae wt2 strain growth inhibition, hits give high values
Procedure, shortened: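 Treated yeast vs. vehicle-treated yeast: growth inhibition determined.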

[12] = NCI Yeast Anticancer Drug Screen. Data for the mlh1 strain (AID 171);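 further: 0% = growth of vehicle-treated control cultures of the same strain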; conditions: S. cerevisiae mlh1 strain growth inhibition, hits give high values
Procedure, shortened: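 A yeast strain with a defined genetic lesion serves as the test organism. Cultures receive compound or vehicle, and growth is measured.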

[13] = NCI Yeast Anticancer Drug Screen. Data for the sgs1 strain (AID 173);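 further: 0% = growth of vehicle-only control cultures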; conditions: S. cerevisiae sgs1 mutant, hits give high values
Procedure, shortened: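 A genetically defined yeast mutant is incubated with the test compound, and its growth is compared to that of the same strain given vehicle.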

[14] = NCI Yeast Anticancer Drug Screen. Data for the mlh1 rad18 strain (AID 175); conditions: S. cerevisiae mlh1 rad18 strain growth inhibition, hits give high values
Procedure, shortened: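 Steps: expose repair-defective yeast to compound; measure growth; express inhibition against vehicle-treated controls.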

[15] = NCI Yeast Anticancer Drug Screen. Data for the rad18 strain (AID 177); conditions: S. cerevisiae rad18 mutant growth inhibition, hits give high values
Procedure, shortened: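 Measured value is growth inhibition of a yeast strain bearing a DNA repair alteration, referenced to vehicle-treated cells.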

[16] = at 5.0 µM (retest, dose inferred, filed as 0.5)
[17] = at 50.0 µM (retest, dose inferred, filed as 5.0)

Measured: growth inhibition

Clc1nc(C(Cl)Cl)nc2sc3c(c12)CCCC3
active: [4]; [17] 88% | [4]; at 50.0 µM 98.2% | [5]; [17] 80% | [5]; at 50.0 µM 89.3% | [7]; at 50.0 µM 97.7% | [9]; [17] 81% | [9]; at 50.0 µM 78.2% | [10]; [17] 96% | [10]; at 50.0 µM 92.1% | [11]; at 100.0 µM 73% | [13]; at 100.0 µM 78% | [14]; [17] 74% | [14]; at 50.0 µM 96.3%
inactive: [1]; at 1.2 µM 10% | [1]; at 3.7 µM 11% | [1]; at 11.0 µM 14% | [1]; at 33.0 µM 26% | [1]; at 100.0 µM 54% | [2]; at 1.2 µM 2% | [2]; at 3.7 µM 4% | [2]; at 11.0 µM 5% | [2]; at 33.0 µM 21% | [2]; at 100.0 µM 56% | [3]; at 1.2 µM 1% | [3]; at 3.7 µM 0% | [3]; at 11.0 µM 1% | [3]; at 33.0 µM 0% | [3]; at 100.0 µM -2% | [4]; at 1.2 µM 6% | [4]; at 3.7 µM -1% | [4]; [16] 28% | [4]; at 11.0 µM 1% | [4]; at 33.0 µM 31% | [4]; at 100.0 µM 53% | [5]; at 1.2 µM 11% | [5]; at 3.7 µM 9% | [5]; [16] 5% | [5]; at 11.0 µM 15% | [5]; at 33.0 µM 39% | [5]; at 100.0 µM 66% | [6]; at 1.2 µM 6% | [6]; at 3.7 µM 2% | [6]; at 11.0 µM 9% | [6]; at 33.0 µM 33% | [6]; at 100.0 µM 69% | [7]; [16] 5% | [7]; [17] 26% | [8]; at 1.2 µM 7% | [8]; at 3.7 µM 9% | [8]; at 11.0 µM 12% | [8]; at 33.0 µM 46% | [8]; at 100.0 µM 63% | [9]; [16] 32% | [10]; at 1.2 µM 5% | [10]; at 3.7 µM 3% | [10]; [16] 0% | [10]; at 11.0 µM 8% | [10]; at 33.0 µM 27% | [10]; at 100.0 µM 43% | [11]; at 1.2 µM 3% | [11]; at 3.7 µM 3% | [11]; at 11.0 µM 6% | [11]; at 33.0 µM 36% | [12]; at 1.2 µM 4% | [12]; at 3.7 µM 4% | [12]; at 11.0 µM 7% | [12]; at 33.0 µM 29% | [12]; at 100.0 µM 51% | [13]; at 1.2 µM 7% | [13]; at 3.7 µM 7% | [13]; at 11.0 µM 10% | [13]; at 33.0 µM 51% | [14]; [16] -1% | [15]; at 1.2 µM 12% | [15]; at 3.7 µM 13% | [15]; at 11.0 µM 21% | [15]; at 33.0 µM 35% | [15]; at 100.0 µM 58%

Cc1ccc2occ/c(=N\Nc3ccccc3)c2c1
active: [4]; at 50.0 µM 73.8% | [7]; [17] 70% | [7]; at 50.0 µM 82.5% | [10]; [17] 70% | [10]; at 50.0 µM 87.8% | [10]; at 100.0 µM 70%
inactive: [1]; at 1.2 µM -3% | [1]; at 3.7 µM -4% | [1]; at 11.0 µM 8% | [1]; at 33.0 µM 33% | [1]; at 100.0 µM 39% | [2]; at 1.2 µM 2% | [2]; at 3.7 µM -5% | [2]; at 11.0 µM 4% | [2]; at 33.0 µM 11% | [2]; at 100.0 µM 16% | [3]; at 1.2 µM 1% | [3]; at 3.7 µM -3% | [3]; at 11.0 µM 4% | [3]; at 33.0 µM 58% | [3]; at 100.0 µM 55% | [4]; at 1.2 µM 5% | [4]; at 3.7 µM -7% | [4]; [16] -16% | [4]; at 11.0 µM 6% | [4]; at 33.0 µM 57% | [4]; [17] 31% | [4]; at 100.0 µM 58% | [5]; at 1.2 µM -4% | [5]; at 3.7 µM -4% | [5]; [16] -11% | [5]; at 11.0 µM -2% | [5]; at 33.0 µM 17% | [5]; [17] 23% | [5]; at 50.0 µM 52.7% | [5]; at 100.0 µM 24% | [6]; at 1.2 µM -2% | [6]; at 3.7 µM -2% | [6]; at 11.0 µM -4% | [6]; at 33.0 µM 39% | [6]; at 100.0 µM 45% | [7]; [16] -1% | [8]; at 1.2 µM -9% | [8]; at 3.7 µM -7% | [8]; at 11.0 µM 5% | [8]; at 33.0 µM -1% | [8]; at 100.0 µM 12% | [9]; [16] -21% | [9]; [17] -23% | [9]; at 50.0 µM -23.1% | [10]; at 1.2 µM -4% | [10]; at 3.7 µM -4% | [10]; [16] -4% | [10]; at 11.0 µM -4% | [10]; at 33.0 µM 64% | [11]; at 1.2 µM -2% | [11]; at 3.7 µM -4% | [11]; at 11.0 µM 7% | [11]; at 33.0 µM 55% | [11]; at 100.0 µM 57% | [12]; at 1.2 µM -1% | [12]; at 3.7 µM -5% | [12]; at 11.0 µM -1% | [12]; at 33.0 µM 59% | [12]; at 100.0 µM 63% | [13]; at 1.2 µM -1% | [13]; at 3.7 µM -4% | [13]; at 11.0 µM 4% | [13]; at 33.0 µM 53% | [13]; at 100.0 µM 57% | [14]; [16] -5% | [14]; [17] 52% | [14]; at 50.0 µM 68.3% | [15]; at 1.2 µM -2% | [15]; at 3.7 µM -1% | [15]; at 11.0 µM 7% | [15]; at 33.0 µM 62% | [15]; at 100.0 µM 64%
